Unmarked numbers belong to inactive results. Results filed as inconclusive are left out. Calls of active or inactive are those of the source. Calls come from the whole dose curve; as a rule, active = well fitted curve in the direction sought with a large enough effect; inconclusive = small, poorly fitted or top-dose-only effect, or another doubt; inactive = no such curve, though single readings can be large; an effect the other way counts as inactive or inconclusive.

Our source for the Potency, activity, negative = inhibition and redox activity (% of DA3003) values is PubChem BioAssay (NCATS).

Assay [1] concerns Nanoluciferase (engineered Oplophorus gracilirostris luciferase). In words: Primary Nanoluciferase (NLuc) qHTS assay for identification of artifact compounds. (AID 1845222).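 Note: series mostly up to about 54 µM; 0% = DMSO and -100% = no enzyme.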 An outline of the steps:
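Compounds are pinned into diluted (1:55) conditioned medium of NLuc-expressing S16 cells and held 15 min at room temperature protected from light. Nano-Glo substrate follows, and luminescence is read 5 min later.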
A general note: In qHTS, concentration-response curves come from the screen itself.

Assay [2] is described as follows: Primary redox qHTS assay for identification of artifact compounds. (AID 1845223).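 Note: 0% = DMSO and 100% = reference compound.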 An outline of the steps: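 Amplex Red (25 uM) and HRP (250 mU/mL) in HBSS, with compounds for 15 min, then 250 uM DTT for 30 min, room temperature, dark. Fluorescence 525/598 nm read; normalized to DMSO and 10 uM DA3003; Hill fit.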

Take `COc1cc2c(cc1OC)N1C(=O)C[C@@]34C=CC[N@+]5([O-])CC[C@H]2[C@H](CC3)[C@@]145`: the Potency entry in assay [1] and in assay [2] was “inactive” each time.

With `Cc1ccccc1NC(=O)Nc1ccc(CN2C(=O)N([C@@H](CC(C)C)C(=O)N[C@@H](CC(=O)O)c3ccccc3)C(=O)C2(C)C)cc1`, the Potency result in assay [1] and in assay [2] was “inactive” in each case.

`COc1cc(-c2ccc(O)cc2)c(OC)c(O)c1C1=CC(=O)OC1CC(=O)O` (stereo not drawn): the Potency entry in assay [1] and in assay [2] was “inactive” throughout.

On to `C/C(=C\CCC1(C)C2CC3C(C2)C31C)C(=O)O` (stereo not drawn), for which the Potency entry in assay [1] and in assay [2] was “inactive” in each case.

Regarding `C/C=C(/C)C(=O)O[C@H]1C[C@]2(C)O[C@@H]2[C@@H](OC(C)=O)[C@@]2(C)CC[C@@](O)(C(C)C)[C@H]12`, the Potency result in assay [1] and in assay [2] was “inactive” each time.

`CC(C)=C1CC2C(CCC2(C)O)C(C)(O)CC1=O` (stereo not drawn): the Potency result in assay [1] and in assay [2] was “inactive” in each case.

For the molecule `CC1(C)CC[C@]2(C(=O)O[C@@H]3O[C@H](CO)[C@@H](O)[C@H](O)[C@H]3O)CC[C@]3(C)C(=CCC4[C@@]5(C)C[C@@H](O)[C@H](O)[C@@](C)(CO)C5[C@H](O)C[C@]43C)C2C1` (stereo partly drawn), the Potency entry in assay [1] and in assay [2] was “inactive” in each case.

Take `O=C(c1c2ccccc2cc2ccccc12)N1CCC(N2CCC[C@@H](C(=O)N3CCOCC3)C2)CC1`: the Potency result in assay [1] and in assay [2] was “inactive” each time.

Turning to `CC1(C)CC[C@]2(C(=O)OC3OC(CO)C(O)C(O)C3O)CC[C@]3(C)C(=CCC4[C@@]5(C)C[C@@H](O)[C@H](OC6OC(C(=O)O)C(O)C(O)C6O)C(C)(C)C5CC[C@]43C)[C@@H]2C1` (stereo partly drawn), in assay [1], the activity, negative = inhibition is 1.92% [at 11.6 µM]. Also, in assay [2], the redox activity (% of DA3003) is 1.95% [at 11.5 µM].

Regarding `CC(=O)c1ccc(O[C@@H]2OC[C@@H](O)[C@H](O)[C@H]2O[C@]2(CO)O[C@H](CO)[C@@H](O)[C@@H]2O)c(O)c1`, the Potency result in assay [1] and in assay [2] was “inactive” each time.

For the molecule `C=C[C@H]1[C@H](O[C@@H]2O[C@H](CO)[C@@H](O)[C@H](OC(=O)/C=C/c3ccc(O)c(OC)c3)[C@H]2O)OC=C2C(=O)OCC[C@]21O`, the Potency result in assay [1] and in assay [2] was “inactive” in each case.

With `CC(C)CC[C@@H](O)[C@](C)(O)[C@H]1CC[C@@]2(O)C3=CC(=O)[C@@H]4C[C@@H](O)[C@@H](O)C[C@]4(C)[C@H]3CC[C@]12C`, the Potency entry in assay [1] and in assay [2] was “inactive” throughout.

Regarding `C=C1C(O)CC2C(C(=O)O)=COC(O[C@@H]3O[C@H](COC(=O)c4ccc(O)cc4)[C@@H](O)[C@H](O)[C@H]3O)C12` (stereo partly drawn), the Potency result in assay [1] and in assay [2] was “inactive” throughout.

As to `COc1ccc(/C=C/C(=O)O[C@@H]2[C@@H](OC(C)=O)[C@@H](OC(C)=O)[C@H](O[C@H]3[C@@H]4C=CO[C@@H](O[C@@H]5O[C@H](CO)[C@@H](O)[C@H](O)[C@H]5O)[C@@H]4[C@@]4(CO)O[C@@H]34)O[C@H]2C)cc1`, the Potency result in assay [1] and in assay [2] was “inactive” each time.

On to `CC(=O)C1CCC(=O)N1Cc1ccccc1` (stereo not drawn), for which the Potency entry in assay [1] and in assay [2] was “inactive” in each case.

`CC(=O)NC(C(=O)OC1CCC(C)(C)C2CC=C3C(=O)OCC3C12C)C(C)C` (stereo not drawn): the Potency entry in assay [1] and in assay [2] was “inactive” in each case.

With `OC[C@@]1(O)CO[C@@H](OC[C@H]2O[C@@H](OCc3ccccc3)[C@H](O)[C@@H](O)[C@@H]2O)[C@@H]1O`, the Potency entry in assay [1] and in assay [2] was “inactive” each time.

Consider `COc1cc(C[C@@]2(O)CO[C@@H](c3ccc(O[C@@H]4O[C@H](CO)[C@@H](O)[C@H](O)[C@H]4O)c(OC)c3)[C@H]2CO)ccc1O`, for which the Potency result in assay [1] and in assay [2] was “inactive” in each case.

Turning to `COC(=O)[C@H](O)[C@H]1C(C)(C)[C@H](OC(C)=O)[C@@]2(O)C(=O)[C@]1(C)C1CC[C@]3(C)C(CC(=O)O[C@H]3c3ccoc3)[C@]13O[C@@H]32` (stereo partly drawn), the Potency entry in assay [1] and in assay [2] was “inactive” in each case.

Turning to `CC1=C2CC3C(CCC3(C)O)C(C)(O)CC2OC1=O` (stereo not drawn), the Potency entry in assay [1] and in assay [2] was “inactive” in each case.

`NC[C@H]1CCC[C@@H](CNC(=O)[C@@H](Cc2c[nH]c3ccccc23)NC(=O)N2CCC3(C=Cc4ccccc43)CC2)C1`: the Potency entry in assay [1] and in assay [2] was “inactive” throughout.

Turning to `CC[C@@H](Nc1c(Nc2cccc(C(=O)N(C)C)c2O)c(=O)c1=O)c1ccc(C)o1`, the Potency entry in assay [1] and in assay [2] was “inactive” each time.

On to `CC(=O)OCC1=C[C@@H]2OC(=O)C3=CO[C@@H](O[C@@H]4O[C@H](CO)[C@@H](O)[C@H](O)[C@H]4O)[C@H]1[C@@H]32`, for which the Potency entry in assay [1] and in assay [2] was “inactive” each time.

Take `O=C(/C=C/c1ccc(O)c(O)c1)O[C@H]1[C@@H]2C=CO[C@@H](O[C@@H]3O[C@H](CO)[C@@H](O)[C@H](O)[C@H]3O)[C@@H]2[C@@]2(CO)O[C@@H]12`: the Potency result in assay [1] and in assay [2] was “inactive” in each case.

Consider `C=C1CCC2(OC1)OC1CC3C4CC=C5CC(O)CC(O[C@@H]6OC[C@H](OC(=O)C(O)C(C)CC)[C@H](O)[C@H]6O[C@@H]6O[C@@H](C)[C@H](O)[C@@H](O)[C@H]6O)C5(C)C4CCC3(C)C1C2C` (stereo partly drawn), for which, in assay [1], the activity, negative = inhibition is 4.49% [at 11.6 µM]. Moreover, the redox activity (% of DA3003) in assay [2] was -3.18% [at 11.5 µM].

With `CC1(C(=O)O)CCCC2(C)C3CC4C5CC3(CCC12)CC45C` (stereo not drawn), the Potency entry in assay [1] and in assay [2] was “inactive” each time.

As for `COc1cc2c(cc1O)CC(O)(CO)C(CO)C2c1ccc(OC2OC(CO)C(O)C(O)C2O)c(OC)c1` (stereo not drawn), the Potency result in assay [1] and in assay [2] was “inactive” each time.

As for `C=C(C)C1CCC2(C(=O)OC3OC(COC4OC(CO)C(O)C(O)C4O)C(OC4OC(C)C(O)C(O)C4O)C(O)C3O)CCC3(C(=O)O)C(CCC4C5(C)CCC(=O)C(C)(C)C5CCC43C)C12` (stereo not drawn), the activity, negative = inhibition in assay [1] was 3.95% [at 11.6 µM]. For the same molecule, the redox activity (% of DA3003) in assay [2] was 7.53% [at 11.5 µM].

For `COc1ccc(C(=O)CC(=O)O)c2c1C=CC(C)(C)O2`, the Potency entry in assay [1] and in assay [2] was “inactive” each time.

For the molecule `C=C1C[C@H](O)[C@@H](O)[C@@]2(C)C1[C@@H](O)[C@H]1OC(=O)C3[C@@H](C)[C@@H](O)[C@H](O)C2[C@]31C` (stereo partly drawn), the Potency result in assay [1] and in assay [2] was “inactive” in each case.

In the case of `CCCCCOC(=O)Nc1nc(=O)n(C2O[C@H](C)[C@@H](O)[C@H]2O)cc1F` (stereo partly drawn), the Potency entry in assay [1] and in assay [2] was “inactive” throughout.

Regarding `CC(C)=CCc1cc(O[C@@H]2O[C@H](CO[C@@H]3OC[C@](O)(CO)[C@H]3O)[C@@H](O)[C@H](O)[C@H]2O)ccc1O`, the Potency entry in assay [1] and in assay [2] was “inactive” throughout.

For `CC1=C2CC(O)(C(C)(C)O)C(O[C@@H]3O[C@H](CO)[C@@H](O)[C@H](O)[C@H]3O)CC(C)C2CC1=O` (stereo partly drawn), the Potency result in assay [1] and in assay [2] was “inactive” in each case.

Consider `O=C(OC1C=C(CO)C2C(OC3OC(CO)C(O)C(O)C3O)OC=CC12O)c1ccc(O)cc1` (stereo not drawn), for which the Potency result in assay [1] and in assay [2] was “inactive” throughout.
